Data on 26 compounds can be found in PubChem BioAssay (Tox21).

Results filed as inconclusive are left out. Values without a mark were called inactive. Calls come from the whole dose curve.
% is set by controls: 0 for no effect and ±100 for the full control effect.

Muscarinic acetylcholine receptor M1 (Homo sapiens), sequence (P11229 whole entry, looked up): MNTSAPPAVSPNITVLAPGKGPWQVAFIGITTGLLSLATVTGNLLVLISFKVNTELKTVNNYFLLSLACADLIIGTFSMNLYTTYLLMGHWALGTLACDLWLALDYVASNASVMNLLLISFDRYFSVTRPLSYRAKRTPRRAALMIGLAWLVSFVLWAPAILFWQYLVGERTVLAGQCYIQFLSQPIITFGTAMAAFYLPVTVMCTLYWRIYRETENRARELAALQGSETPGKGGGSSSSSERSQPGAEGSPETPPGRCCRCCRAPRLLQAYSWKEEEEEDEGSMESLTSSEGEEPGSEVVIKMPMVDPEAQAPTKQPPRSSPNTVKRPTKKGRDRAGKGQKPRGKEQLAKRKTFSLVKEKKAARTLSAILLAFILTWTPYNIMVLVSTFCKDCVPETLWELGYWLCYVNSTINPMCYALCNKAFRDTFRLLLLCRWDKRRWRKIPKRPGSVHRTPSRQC

The test concerns the target Muscarinic acetylcholine receptor M1 (Homo sapiens) (UniProt P11229). The test is described as follows: Cholinergic receptor muscarinic 1 (CHRM1) small molecule antagonists, cell-based qHTS assay (AID 1963588). Note: nearly all actives have a fitted effect of over 40% in size. The settings on record: CHRM1-CHO antagonist mode, calcium flux fluorescence; series mostly up to 61.5 µM; activity, negative = inhibition: at the top concentration. In outline: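 Compounds were tested at 15 concentrations in three independent runs. Dye-loaded CHRM1-CHO cells were exposed 5 min at room temperature before stimulation by acetylcholine added at 50nM. Intracellular calcium was read kinetically on FDSS for 3 min.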
A general note: In qHTS, concentration-response curves come from the screen itself.
Regarding `ClCBr`, the “activity, negative = inhibition” value is 2.69%.

As to `C#CC(C)(C)O`, the “activity, negative = inhibition” value was 45%.

As for `Brc1cccc(-c2ccccc2)c1`, the “activity, negative = inhibition” value was 17.4%.

As to `CCCCOC(=O)c1ccccc1N`, the “activity, negative = inhibition” value was 1.72%.

In the case of `ClCCCCBr`, the “activity, negative = inhibition” value was 2.12%.

In the case of `O=S(=O)(Cl)c1ccccc1`, the “activity, negative = inhibition” value is 1.83%.

Regarding `C[N+]1(CCC(C(N)=O)(c2ccccc2)c2ccccc2)CCCCC1`, the “activity, negative = inhibition” value is -52.6% [at 28.3 µM].

Consider `Nc1ccc([N+](=O)[O-])cc1[N+](=O)[O-]`, for which the “activity, negative = inhibition” value is 3.36%.

With `ClCCCCCCCl`, the “activity, negative = inhibition” value was 6.97%.

`CCNc1nc(NC(C)C(C)C)nc(SC)n1` (stereo unspecified): the “activity, negative = inhibition” value was -26.3%.

For the compound `CC1(C)COP(Oc2ccccc2)OC1`, the “activity, negative = inhibition” value is 9.69%.

On to `CNC(=O)O/N=C(\C)SC`, for which the “activity, negative = inhibition” value is 6.96%.

With `C[C@H](N)C(=O)c1ccccc1`, the “activity, negative = inhibition” value was 26.6%.

Regarding `O=C1OC(=O)C2C1C1(Cl)C(Cl)=C(Cl)C2(Cl)C1(Cl)Cl` (stereo unspecified), the “activity, negative = inhibition” value is 0.975%.

`O=C(Nc1ccc(F)cc1F)c1cccnc1Oc1cccc(C(F)(F)F)c1`: the “activity, negative = inhibition” value was 4.77%.

Consider `CCC1(c2cccc(O)c2)CCCCN(C)C1` (stereo unspecified), for which the “activity, negative = inhibition” value is 22.9% [at 28.3 µM].

For the compound `O=C(O)[C@H](O)[C@@H](O)C(=O)O`, the “activity, negative = inhibition” value was 1.49%.

In the case of `COc1c2c(cc3c1OCO3)CCN(C)C2`, the “activity, negative = inhibition” value is -18.7% [at 28.3 µM].

Regarding `O=[N+]([O-])c1cc(Cl)c(Cl)cc1Cl`, the “activity, negative = inhibition” value was 7.02%.

With `ClC(Cl)C(Cl)(Cl)Cl`, the “activity, negative = inhibition” value is -0.68%.

Take `Cc1cnc2c(C(=O)O)c(Cl)ccc2c1`: the “activity, negative = inhibition” value was -7.17%.

Regarding `Cc1ccn2nc(S(=O)(=O)Nc3c(F)cccc3F)nc2n1`, the “activity, negative = inhibition” value is -1.71%.

For the compound `CCCCC(CC)COP(=O)(Oc1ccccc1)Oc1ccccc1` (stereo unspecified), the “activity, negative = inhibition” value is 3.65%.

On to `C[C@]12CC[C@@H]3c4ccc(OC(=O)N(CCCl)CCCl)cc4CC[C@H]3[C@@H]1CC[C@@H]2O`, for which the “activity, negative = inhibition” value was 14.5% [at 28.3 µM].

`CC(C)(N)Cc1ccc(Cl)cc1`: the “activity, negative = inhibition” value was -2.58% [at 28.3 µM].

In the case of `N#Cc1c2ccccc2cc2ccccc12`, the “activity, negative = inhibition” value was 56%.
